The assay has as its system Perkinsus marinus PRA240. Briefly: ATP content (proliferation) relative to DMSO control; higher = more parasite growth (less inhibition). As to conditions: 20 µM; 4 days. As to the method: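 Perkinsus marinus PRA240 trophozoites (2-5x10^6 cells/ml, 100 µl, 96-well) were exposed once to MMV Malaria Box compounds at 20 µM (0.1% DMSO) in triplicate. ATP content (ATPlite bioluminescence) was read at day 4 post-exposure and normalised to DMSO + cells control wells (100% activity). Compounds were identified by joining plate and well to the Malaria Box list.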
`N#Cc1nc(Cc2cccc3ccccc23)oc1N1CCN(C(c2ccccc2)c2ccccc2)CC1` registered an ATP content of 132%. The value for `OC(CNC1CCCCC1)Cn1c2ccc(I)cc2c2cc(I)ccc21` (stereo not drawn) was 4.02%.

`Cc1ccc(C2CC(C(F)(F)F)n3nc(C(=O)N4CCN(C(c5ccccc5)c5ccccc5)CC4)cc3N2)cc1` (stereo not drawn) registered an ATP content of 144%. In the case of `CCOc1ccc2nc(C)cc(Nc3ccc(Br)cc3)c2c1`, the ATP content was determined as 3.75%. The value for `O=C(Nc1ccc(Cl)cc1C(=O)Nc1ccncc1)c1ccc(Cl)cc1Cl` was 103%; that for `COc1cc(-c2nc(-c3ccc(Sc4ccccc4)cc3)c(-c3ccccc3)[nH]2)cc(OC)c1O` was 78.3%. The value for `Cc1cc(NC(=O)c2cccc(C(F)(F)F)c2)n(-c2nc(-c3ccc4c(c3)OCO4)cs2)n1` was 144%. The value for `CCN(CC)c1cc(C)c2cc(NC(=O)c3cccc(OC)c3)ccc2n1` was 74%; that for `CCCCN(CCCC)S(=O)(=O)c1ccc(NC(=O)c2ccco2)cc1` was 43.3%; that for `CCOc1ccc(CN2CCN(CC(O)COc3ccc(OCC(O)CN4CCN(Cc5ccc(OCC)cc5)CC4)cc3)CC2)cc1` (stereo not drawn) was 137%. As for `CCN(Cc1ccccc1)C1CCN(Cc2cc(Br)ccc2O)CC1`, the ATP content is 171%. `CC1(c2ccccc2)Nc2ccccc2-c2nc3ccccc3n21` (stereo not drawn) returned an ATP content of 109%. The value for `CC(C)OCc1cc(CN2CCN(c3cccc(Cl)c3)CC2)c(O)c2ncccc12` was 12%; that for `Cc1cccc(-n2ncc3c(=O)[nH]c(-n4nc(C)cc4NC(=O)c4cc5ccccc5o4)nc32)c1` was 19%; that for `COc1ccccc1N1CCN(C(CNS(=O)(=O)c2ccc(Cl)cc2)c2cccnc2)CC1` (stereo not drawn) was 111%. For `CCN(CC)c1ccc(NC(=O)c2cccs2)cc1`, the ATP content is 64%. `COc1cc(C(=O)Nc2ccc(-c3nc4ccccc4[nH]3)cc2)cc(OC)c1OC` gave an ATP content of 124%. The value for `CN1CCN(c2ncnc3c2[nH]c2ccc(Cl)cc23)CC1` was 111%; that for `Cc1ccccc1OCCSc1nc2ccc(NC(=O)c3cccs3)cc2s1` was 30.1%.

Consider `N=c1n(CCN2CCCCC2)c2ccccc2n1CC(=O)c1ccc(Cl)c(Cl)c1`, for which the ATP content turned out to be 111%. The same measure for `CCOc1cc(Cl)c(C(C)NC(=O)c2ccccc2)cc1OCC` (stereo not drawn): 91.1%; for `CCOC(=O)C1=C(C)N=c2sc(=Cc3ccccc3O)c(=O)n2C1c1ccc(OC)c2ccccc12` (stereo not drawn): 196%.

Take `Cc1ccc2nc(C)cc(Nc3cccc(C(F)(F)F)c3)c2c1`: the ATP content worked out at 121%. `O=C(Nc1ccc(-c2nc3ccccc3[nH]2)cc1)c1ccc(Cl)c(Cl)c1` displayed an ATP content of 97.8%. The same measure for `COC(=O)c1ccc(C2C3=C(O)CC(c4ccc(F)cc4)CC3=Nc3ccccc3N2C(=O)c2ccccc2)cc1` (stereo not drawn): 105%; for `CC(O)(c1ccc(Cl)cc1)C(CN1CCCCC1)c1ccccc1` (stereo not drawn): 79.2%.

Compound `CCOc1ccc(CCNC(=O)c2cccs2)cc1OCC` gave an ATP content of 67.6%. The same measure for `CCOC(=O)C1=C(C)N=c2sc(=Cc3cc(Cl)ccc3O)c(=O)n2C1c1ccc(OC)cc1` (stereo not drawn): 61.6%; for `COc1ccc(C(=O)Nc2ccc3nc(N4CCCCC4)cc(C)c3c2)cc1OC`: 101%. Consider `COc1ccc(C2c3ccc4ccccc4c3Oc3ncn(CCCN(C)C)c(=N)c32)cc1` (stereo not drawn), for which the ATP content was determined as 202%. `COc1ccccc1C(=O)ON=C(N)Cc1cccc2ccccc12` yielded an ATP content of 148%. In the case of `Oc1ccccc1CN1CCC2(CCCN(Cc3ccccc3F)C2)C1` (stereo not drawn), the ATP content was 70.1%. The same measure for `CN(C)CCCNCc1ccc(-c2ccc(F)c(Cl)c2)o1`: 123%; for `OC(CNCc1ccccc1)Cn1c2ccccc2c2ccccc21` (stereo not drawn): 105%. The same measure for `CCc1ccc(Nc2cc(C)nc3nc(C)nn23)cc1`: 139%; for `CCOc1c(Cl)cc(CNCC(O)c2ccccc2)cc1OC` (stereo not drawn): 105%.

For `Cc1cc(Nc2cccc(F)c2)nc(NCc2ccccc2)n1`, the ATP content is 94.7%.

In turn, `COc1ccccc1N1C(=N)SC(=Cc2ccc(OCc3ccccc3F)cc2)C1=O` registered an ATP content of 57.5%.
